GALR2 blocker: blocks the human galanin receptor 2; inhibition, % at 4 µM; O43603; GALR2-expressing cells, antagonist mode; 140,000 compounds, 0.39% hits; in the data active = inhibition above about 27%;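 note: cells stimulated with galanin 1-16 at roughly its EC80; 0% = agonist challenge control and 100% = basal control without agonist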
S1P2 agonist: activates the human S1P2 receptor | O95136 | S1P2-expressing cell line, agonist reporter read-out | activation, % at 4.5 µM | 97,000 compounds, 0.46% hits; in the data active = activation above about 16%;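 note: 0% = vehicle low control and 100% = maximal reference agonist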
Target sequence (O95136 whole entry, looked up): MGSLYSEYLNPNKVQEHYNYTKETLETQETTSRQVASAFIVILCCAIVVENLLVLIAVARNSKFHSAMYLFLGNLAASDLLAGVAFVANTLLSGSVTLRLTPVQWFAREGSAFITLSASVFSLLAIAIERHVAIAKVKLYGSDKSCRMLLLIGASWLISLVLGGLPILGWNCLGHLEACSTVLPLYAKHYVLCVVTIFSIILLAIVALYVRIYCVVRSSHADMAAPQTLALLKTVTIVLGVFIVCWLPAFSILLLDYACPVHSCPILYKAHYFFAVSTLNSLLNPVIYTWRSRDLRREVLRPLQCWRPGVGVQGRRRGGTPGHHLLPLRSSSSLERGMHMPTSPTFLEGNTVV
GALR2 ag: activates the human galanin receptor 2; O43603; GALR2-expressing cells, agonist activation read-out; activation, % (no concentration beside the values); 140,000 compounds, 0.48% hits; AID 803; in the data active = activation above about 5%, passing the limit was not always enough;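 note: 0% = vehicle buffer wells and 100% = reference agonist at full effect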
S1P2 blocker: blocks the human S1P2 receptor. inhibition, % at 5 µM. 97,000 compounds, 0.21% hits. cell-based S1P2 antagonist assay, inhibition at 5 uM. O95136; in the data active = inhibition above about 45%;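 note: CRE beta-lactamase reporter cells expressing human S1P2 stimulated with S1P; 0% = agonist at EC80 alone and 100% = agonist plus reference antagonist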
Phagocytosis inh: blocks phagocytosis by macrophages; J774A.1 macrophage IgG-bead phagocytosis, imaging; inhibition, % at 5 µM; 110,000 compounds, 0.07% hits;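 active = inhibition above the mean of the plate negative controls plus 5 SD, cut at about 13% in these data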;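 note: phagocytic index as fraction of beads internalized from green versus red external bead signal; plate controls were DMSO negative control for no effect and cytochalasin-D positive control for full effect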
* hit, by the source's call; nt = not tested or not shown; + = active, no number; [ ] = remark or other dose. This is a sample that favours compounds with a hit; in the whole collection about 1.3% have one here.

SMILES | GALR2 blocker | S1P2 agonist | GALR2 ag | S1P2 blocker | Phagocytosis inh
COc1cccc(Nc2nc(-c3ccc4c(c3)OCCO4)cs2)c1 | -2 | 41* | -3 | 1 | -3
Cc1cc(-c2cc(-c3ccc(Cl)cc3)nc(N)c2C#N)co1 | -11 | 19* | 9.9* | -23 | nt
NC(=O)c1sc2nc(-c3ccco3)ccc2c1N | -21 | -5 | 0 | 14 | 0
CC(=O)/C(=C/c1ccc(N(C)C)cc1)C(=O)c1ccccc1 | 10 | nt | 0 | nt | 26*[artifact]
Clc1ccc(C2=Nn3c(nnc3-c3n[nH]c4c3CCC4)SC2)cc1Cl | -12 | -4 | 5.2* | -15 | nt
c1ccc(C(c2ccccc2)N2CCN(c3nc4ccccc4n4cnnc34)CC2)cc1 | -1 | 24* | 0 | 29 | 1
Cc1ccc(CNC(=O)CCNC(=O)c2ccco2)cc1 | -3 | 869* | -2 | -11 | -2
O=C(c1ccccc1)N1CCN(Cc2ccccc2)CC1 | 11 | -2 | 0 | -7 | nt
Cc1ccc(S(=O)(=O)N(CC(O)CN2C(=O)NC(C)(C)C2=O)c2ccccc2)cc1 (configuration not stated) | 0 | -7 | -3 | 2 | nt
COc1ccc(OC)c(C2=Nn3c(nnc3-c3cc(OC)c(OC)c(OC)c3)SC2)c1 | 13 | 40* | 1 | -25 | -1
O=c1ccn(-c2cccc(C(F)(F)F)c2)nc1-c1ccn(-c2cccc(Cl)c2)n1 | -3 | 28* | -1 | -24 | nt
COc1cc(-c2nc3n(n2)C(c2ccc(F)cc2)C2=C(CCCC2=O)N3)cc(OC)c1OC (configuration not stated) | 8 | 11 | 0 | -36 | 1
Cc1ccc(-c2nc(CSCC(=O)NCCN3CCN(Cc4ccccc4)CC3)c(C)o2)cc1 | 10 | -6 | -2 | 47* | -2
O=C(NCCN1CCN(c2ccccc2F)CC1)C1CC(=O)N(C2CCCC2)C1 (configuration not stated) | -13 | 21* | -1 | 11 | nt
Cc1csc(SCC(=O)Nc2sc3c(c2C#N)CCC3)n1 | 4 | -3 | -1 | -24 | 1
CCCCN1C=C(C(=O)OC)C(c2ccccc2C(F)(F)F)C(C(=O)OC)=C1 | -10 | 19* | 1 | -17 | 1
COC(=O)c1cc(NC(=O)c2c(F)c(F)c(F)c(F)c2F)cc(C(=O)OC)c1 | -9 | nt | 0 | nt | -5
Cc1ccc(-n2c(SCC3CNC(=O)O3)nnc2-c2ccccc2)cc1C (configuration not stated) | 0 | nt | 0 | nt | -2
N=c1c(-c2nc3ccccc3[nH]2)cc(C(=O)c2cccs2)nn1-c1ccccc1 | 1 | 22* | -3 | -25 | nt
CCOC(=O)c1cnn(-c2nc3c(C)cccc3s2)c1C(F)(F)F | 5 | 0 | -2 | -14 | 0
O=C(c1cc2ccccc2o1)N1CCN(c2ccccc2Cl)CC1 | -6 | -4 | -1 | 10 | -1
Cc1cccc2cc(C(c3nnnn3CC3CCCO3)N3CCc4ccccc4C3)c(=O)[nH]c12 (configuration not stated) | 1 | 128* | -2 | 6 | -1
c1ccc(-n2nnnc2NC2CCCCC2)cc1 | -1 | -8 | -1 | 8 | 0
COc1ccc(CC(=O)OCC(=O)NCCc2ccccc2)cc1OC | 0 | nt | -1 | nt | 2
CCOC(=O)c1c(C)[nH]c(C(=O)OC/C(O)=C(\C#N)c2nc3ccccc3[nH]2)c1C | -15 | 16* | -1 | 10 | 0
SMILES | GALR2 blocker | S1P2 agonist | GALR2 ag | S1P2 blocker | Phagocytosis inh
O=C(CCCNC(=O)/C(=C\c1ccc(F)cc1)NC(=O)c1ccccc1)OCc1ccccc1 | 11 | -4 | -5 | 3 | nt
O=C(/C=C/c1ccc(F)cc1)NCCc1ccc2c(c1)OCCO2 | -7 | nt | -1 | nt | -13
Cc1cc(C)cc(Oc2nc(C(F)(F)F)nc3ccccc23)c1 | -3 | 18* | -2 | -33 | 0
COc1cc2c(cc1OC)C1=C(C#N)CC/C(=N\S(=O)(=O)c3ccccc3)N1CC2 | -4 | 49* | -1 | -51 | 0
Cc1ccc(-c2nn3c(C)nnc3s2)cc1NC(=O)c1ccc(-c2cccc(Cl)c2)o1 | -23 | -5 | 0 | 0 | 1
CCNC(=S)N/N=C/c1cccc(C)c1 | 9 | nt | 0 | nt | -5
O=C(NCCc1nc2ccccc2[nH]1)/C(=C/c1ccc2c(c1)OCO2)NC(=O)c1ccc(Cl)cc1Cl | -3 | nt | 0 | nt | nt
Cc1cc(C)cc(NC(=O)CSc2cc(C(=O)c3nccn3C)c3ccccc3n2)c1 | 7 | nt | -1 | nt | -6
CCCCC1NC(=S)N(C2CCCCC2)C1=O (configuration not stated) | 1 | nt | 7.1* | nt | -3
COc1ccc(N2CC(NC(=O)NCCC(C)C)CC2=O)cc1 (configuration not stated) | 1 | nt | -1 | nt | nt

Screens from PubChem BioAssay.
